The supplement of paper PMC10849652
The full data set covers some 7,900 targets. This sample favours those with a hit. About 0.6% of all pairs of compound and target were hits.

Compound: C1=CC2=C(C=CC(=C2)/C=C\3/C(=O)NC(=NCC4=CC=CS4)S3)N=C1
Assay: log2 fold change, soluble protein after heating vs DMSO (PISA); higher = thermal stabilisation; K562 cells, 10 uM, 30 min; active = over 0.2 and 3.5 SD of the protein, either way, in both replicates (recomputed)
How it was run: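 Quantification of soluble protein used TMTpro 16plex LC-MS/MS, with channel sums equalised. Samples were the supernatant after 21,000xg for 90 min of pooled aliquots from K562 cells (2×10^6 cells/mL) treated with 10 μM compound for 30 min, heated for 3 min over 48°C-58°C, and extracted in PBS with 0.5% NP-40 at 4°C. Values, from duplicates, describe thermal stability against control samples on a log2 fold-change scale.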

Chain of UniProt O75400 (O75400 whole entry, looked up): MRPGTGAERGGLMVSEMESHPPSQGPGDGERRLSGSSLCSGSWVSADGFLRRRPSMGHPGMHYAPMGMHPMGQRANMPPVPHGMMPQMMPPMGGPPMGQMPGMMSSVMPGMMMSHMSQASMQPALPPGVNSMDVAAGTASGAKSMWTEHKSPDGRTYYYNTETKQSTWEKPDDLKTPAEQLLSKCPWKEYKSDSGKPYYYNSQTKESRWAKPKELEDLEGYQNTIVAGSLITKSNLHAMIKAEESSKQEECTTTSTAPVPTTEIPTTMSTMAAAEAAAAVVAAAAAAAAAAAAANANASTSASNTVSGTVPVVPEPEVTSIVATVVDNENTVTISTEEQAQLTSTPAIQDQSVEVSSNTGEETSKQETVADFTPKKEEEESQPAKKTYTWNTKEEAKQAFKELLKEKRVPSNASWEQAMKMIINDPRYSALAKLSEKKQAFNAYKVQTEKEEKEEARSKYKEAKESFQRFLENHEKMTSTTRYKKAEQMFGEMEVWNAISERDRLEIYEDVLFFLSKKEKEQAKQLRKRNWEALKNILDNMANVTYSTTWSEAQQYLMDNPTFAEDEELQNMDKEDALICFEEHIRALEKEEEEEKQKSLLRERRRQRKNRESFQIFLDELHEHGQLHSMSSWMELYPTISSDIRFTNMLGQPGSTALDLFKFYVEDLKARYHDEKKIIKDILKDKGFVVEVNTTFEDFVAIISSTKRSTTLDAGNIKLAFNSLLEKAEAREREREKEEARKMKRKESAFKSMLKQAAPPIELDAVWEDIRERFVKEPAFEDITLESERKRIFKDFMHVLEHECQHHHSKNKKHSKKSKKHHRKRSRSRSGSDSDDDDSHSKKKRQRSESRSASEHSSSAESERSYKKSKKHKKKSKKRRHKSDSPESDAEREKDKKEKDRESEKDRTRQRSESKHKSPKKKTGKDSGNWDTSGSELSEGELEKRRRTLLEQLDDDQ
Chain of UniProt Q05655 (Q05655 whole entry, looked up): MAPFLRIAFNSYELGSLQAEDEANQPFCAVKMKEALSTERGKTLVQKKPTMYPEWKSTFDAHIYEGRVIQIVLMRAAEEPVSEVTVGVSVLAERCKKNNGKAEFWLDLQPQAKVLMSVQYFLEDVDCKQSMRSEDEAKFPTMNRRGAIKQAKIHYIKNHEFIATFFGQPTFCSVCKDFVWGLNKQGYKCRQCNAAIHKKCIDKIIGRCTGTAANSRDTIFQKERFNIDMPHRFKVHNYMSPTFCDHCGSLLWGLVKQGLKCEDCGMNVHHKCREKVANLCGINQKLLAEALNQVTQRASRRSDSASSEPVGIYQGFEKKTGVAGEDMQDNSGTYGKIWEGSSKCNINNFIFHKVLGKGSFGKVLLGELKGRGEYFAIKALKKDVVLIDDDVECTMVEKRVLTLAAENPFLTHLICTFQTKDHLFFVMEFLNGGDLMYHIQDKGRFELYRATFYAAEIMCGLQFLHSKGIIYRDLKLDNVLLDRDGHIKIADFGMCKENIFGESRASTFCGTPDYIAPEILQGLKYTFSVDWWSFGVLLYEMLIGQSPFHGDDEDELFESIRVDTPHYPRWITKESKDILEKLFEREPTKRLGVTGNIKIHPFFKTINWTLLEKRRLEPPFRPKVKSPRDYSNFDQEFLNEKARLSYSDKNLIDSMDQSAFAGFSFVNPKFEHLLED
Chain of UniProt P31321 (P31321 whole entry, looked up): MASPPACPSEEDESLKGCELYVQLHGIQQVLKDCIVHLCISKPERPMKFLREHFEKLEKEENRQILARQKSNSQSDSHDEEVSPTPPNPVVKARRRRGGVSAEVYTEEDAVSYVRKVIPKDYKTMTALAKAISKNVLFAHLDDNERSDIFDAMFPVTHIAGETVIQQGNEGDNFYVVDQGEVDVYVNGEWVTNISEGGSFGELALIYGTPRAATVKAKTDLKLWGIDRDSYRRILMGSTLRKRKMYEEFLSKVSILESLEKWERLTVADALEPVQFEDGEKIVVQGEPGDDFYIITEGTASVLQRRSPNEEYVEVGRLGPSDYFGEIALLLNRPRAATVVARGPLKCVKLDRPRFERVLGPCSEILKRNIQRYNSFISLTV
Chain of UniProt Q15366 (Q15366 whole entry, looked up): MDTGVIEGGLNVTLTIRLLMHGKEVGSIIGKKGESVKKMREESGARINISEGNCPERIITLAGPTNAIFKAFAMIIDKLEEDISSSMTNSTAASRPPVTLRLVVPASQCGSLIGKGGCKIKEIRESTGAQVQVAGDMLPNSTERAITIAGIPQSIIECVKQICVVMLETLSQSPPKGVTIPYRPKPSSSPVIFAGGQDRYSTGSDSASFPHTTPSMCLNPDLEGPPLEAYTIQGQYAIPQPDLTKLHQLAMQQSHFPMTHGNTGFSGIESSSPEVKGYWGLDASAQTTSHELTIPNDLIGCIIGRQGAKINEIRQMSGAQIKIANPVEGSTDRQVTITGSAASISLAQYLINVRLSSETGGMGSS
Chain of UniProt P11498 (P11498 whole entry, looked up): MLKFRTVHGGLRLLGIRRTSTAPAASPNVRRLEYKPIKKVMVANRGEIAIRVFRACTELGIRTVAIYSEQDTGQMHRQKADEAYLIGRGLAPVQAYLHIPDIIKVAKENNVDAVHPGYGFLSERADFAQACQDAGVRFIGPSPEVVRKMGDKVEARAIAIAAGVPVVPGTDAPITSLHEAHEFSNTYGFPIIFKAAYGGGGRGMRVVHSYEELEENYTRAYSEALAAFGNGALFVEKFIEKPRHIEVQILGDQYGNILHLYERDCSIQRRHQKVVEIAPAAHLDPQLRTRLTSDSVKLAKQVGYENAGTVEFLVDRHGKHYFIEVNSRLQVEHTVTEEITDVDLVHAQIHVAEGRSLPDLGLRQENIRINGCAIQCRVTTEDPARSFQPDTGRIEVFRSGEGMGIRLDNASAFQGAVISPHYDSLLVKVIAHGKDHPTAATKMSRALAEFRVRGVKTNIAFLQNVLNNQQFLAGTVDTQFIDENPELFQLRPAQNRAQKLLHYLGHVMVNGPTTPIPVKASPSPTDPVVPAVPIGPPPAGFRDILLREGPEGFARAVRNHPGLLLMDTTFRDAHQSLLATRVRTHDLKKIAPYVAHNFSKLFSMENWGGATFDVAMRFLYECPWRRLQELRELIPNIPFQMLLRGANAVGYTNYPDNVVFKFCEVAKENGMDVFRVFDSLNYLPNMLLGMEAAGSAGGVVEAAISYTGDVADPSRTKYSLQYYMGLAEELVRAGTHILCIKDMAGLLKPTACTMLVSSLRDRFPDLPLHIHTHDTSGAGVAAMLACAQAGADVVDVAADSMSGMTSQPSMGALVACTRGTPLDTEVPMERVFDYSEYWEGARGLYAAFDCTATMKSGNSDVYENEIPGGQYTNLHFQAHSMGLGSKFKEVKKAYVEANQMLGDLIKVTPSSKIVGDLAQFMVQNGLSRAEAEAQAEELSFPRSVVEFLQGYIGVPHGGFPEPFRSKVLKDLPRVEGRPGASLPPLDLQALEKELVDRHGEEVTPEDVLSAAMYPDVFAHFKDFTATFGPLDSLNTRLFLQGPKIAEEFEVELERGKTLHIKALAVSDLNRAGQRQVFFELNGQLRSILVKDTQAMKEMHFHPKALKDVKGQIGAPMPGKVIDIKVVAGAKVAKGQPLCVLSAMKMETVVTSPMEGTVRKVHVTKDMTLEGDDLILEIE
Chain of UniProt O96013 (O96013 whole entry, looked up): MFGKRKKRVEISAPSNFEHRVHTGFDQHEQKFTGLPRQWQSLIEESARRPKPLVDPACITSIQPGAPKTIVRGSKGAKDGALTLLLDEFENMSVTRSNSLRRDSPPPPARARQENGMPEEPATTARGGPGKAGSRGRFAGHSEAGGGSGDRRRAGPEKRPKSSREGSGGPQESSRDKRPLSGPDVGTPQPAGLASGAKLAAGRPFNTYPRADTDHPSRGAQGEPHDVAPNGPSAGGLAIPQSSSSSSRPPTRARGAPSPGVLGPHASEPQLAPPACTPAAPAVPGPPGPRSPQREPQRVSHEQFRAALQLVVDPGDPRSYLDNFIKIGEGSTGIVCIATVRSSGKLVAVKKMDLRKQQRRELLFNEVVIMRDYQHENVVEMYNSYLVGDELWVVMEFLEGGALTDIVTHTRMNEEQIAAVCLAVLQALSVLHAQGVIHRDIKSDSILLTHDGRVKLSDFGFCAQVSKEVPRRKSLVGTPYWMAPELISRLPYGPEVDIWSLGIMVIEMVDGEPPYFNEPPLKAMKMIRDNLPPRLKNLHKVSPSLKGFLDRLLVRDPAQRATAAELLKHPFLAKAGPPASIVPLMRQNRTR
Chain of UniProt Q8NAV1 (Q8NAV1 whole entry, looked up): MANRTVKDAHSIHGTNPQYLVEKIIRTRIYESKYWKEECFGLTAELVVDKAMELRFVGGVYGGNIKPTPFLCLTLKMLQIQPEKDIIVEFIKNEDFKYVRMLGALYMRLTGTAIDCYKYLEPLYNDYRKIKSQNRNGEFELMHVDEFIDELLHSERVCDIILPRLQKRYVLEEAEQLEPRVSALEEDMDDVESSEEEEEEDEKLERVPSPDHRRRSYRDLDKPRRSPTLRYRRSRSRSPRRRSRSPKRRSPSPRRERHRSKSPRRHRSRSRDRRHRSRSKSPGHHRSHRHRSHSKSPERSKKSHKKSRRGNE
Chain of UniProt O95997 (O95997 whole entry, looked up): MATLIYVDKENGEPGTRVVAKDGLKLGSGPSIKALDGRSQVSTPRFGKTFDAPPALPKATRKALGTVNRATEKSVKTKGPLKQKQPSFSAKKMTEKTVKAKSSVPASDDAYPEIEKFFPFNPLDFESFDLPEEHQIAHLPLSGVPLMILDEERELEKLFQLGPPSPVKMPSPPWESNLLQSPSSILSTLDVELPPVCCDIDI
Chain of UniProt O96011 (O96011 whole entry, looked up, change not shown): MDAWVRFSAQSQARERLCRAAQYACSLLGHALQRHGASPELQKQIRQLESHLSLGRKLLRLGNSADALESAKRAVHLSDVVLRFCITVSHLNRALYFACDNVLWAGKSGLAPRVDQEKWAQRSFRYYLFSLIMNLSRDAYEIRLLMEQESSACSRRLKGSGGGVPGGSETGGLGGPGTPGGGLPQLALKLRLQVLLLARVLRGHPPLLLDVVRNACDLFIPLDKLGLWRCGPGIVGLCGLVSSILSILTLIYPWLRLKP

log2 fold change, inactive:
PTPA (UniProt Q15257) -0.01
PLSCR1 (UniProt O15162) -0.004
POLR2M (UniProt P0CAP2) 0.05
PEX11B (UniProt O96011) 0.056
PSMD1 (UniProt Q99460) -0.061
PLCB3 (UniProt Q01970) 0.054
PRKCD (UniProt Q05655) 0.016
PIR (UniProt O00625) 0.111
PFDN1 (UniProt O60925) 0.056
POLR3B (UniProt Q9NW08) 0.004
PPP2R5E (UniProt Q16537) -0.007
PRPF40A (UniProt O75400) 0.032
PC (UniProt P11498) 0.047
PCBP2 isoform 3 (UniProt Q15366) 0.019
PNN (UniProt Q9H307) 0.025
PTTG1 (UniProt O95997) -0.043
POLR2K (UniProt P53803) -0.017
PAK4 (UniProt O96013) 0.015
PRPF38A (UniProt Q8NAV1) 0
PRKACA (UniProt P17612) -0.034
POLR3K (UniProt Q9Y2Y1) -0.057
PRKAR1B (UniProt P31321) 0.205
PRPF3 (UniProt O43395) 0.015
PLCL1 (UniProt Q15111) -0.042
